# Measurements taken from PubChem BioAssay (Tox21).
# Values joined by “and” are separate entries in the source; they are usually repeats but may differ in a detail not shown here. Equal entries are not always repeated. Results filed as inconclusive are left out. Entries that show only a call come without a potency. Some compounds were tested as several samples or in several runs, with calls that do not always agree. Active and inactive are the calls of the source. Calls follow the shape of the full dose curve.
# Experiment: qHTS assay to identify small molecule agonists of the progesterone receptor (PR) signaling pathway - cell viability counter screen (AID 1346799); also: nearly all actives have a fitted effect of over 45% in size
# Conditions: PR-UAS-bla HEK293T viability, CellTiter-Glo luminescence, 16 h; series mostly up to 92.4 µM
# Excerpt: National Center for Advancing Translational Sciences [NCATS]
# NIH Chemical Genomics Center [NCGC]
# U.S. Environmental Protection Agency [EPA]
# National Institutes of Environmental Health Sciences [NIEHS]
# National Toxicology Program [NTP]
# U.S. Food and Drug Administration [FDA]
# Progesterone receptor (PR), a nuclear hormone receptor, plays an important role in development, metabolic homeostasis and reproduction. It is activated by the steroid hormone progesterone. Endocrine disrupting chemicals (EDCs) and their interactions with steroid hormone receptors like PR causes disruption of normal endocrine function. To identify the compounds that stimulate PR signaling, a PR-UAS-bla GripTite cell line i.e. PR-UAS-bla HEK293T (Invitrogen, Carlsbad, CA, USA) containing a beta-lactamase reporter gene under the control of an UAS response element was used to screen Tox21 10K compound library. The cytotoxicity of the Tox21 compound library against the PR-bla cell line was tested in parallel by measuring the cell viability using CellTiter-Glo assay in the same wells.
# Tox21 Assay Protocol Summary:
# PR-UAS-bla HEK293T cells were dispensed at 3,000 cells/5 uL of assay medium containing 2% charcoal stripped FBS per well into black wall/clear-bottom 1536-well plates using a Multidrop Combi (ThermoFisher Scientific, Waltham, MA) dispenser. After the assay plates were incubated at a 37C and 5% CO2 for 6 hr, 23 nL of compounds dissolved in DMSO, positive controls or DMSO only was transferred to the assay plate by a Pintool station (Kalypsys, San Diego, CA). The plates were incubated at 37C and 5% CO2 for 16 hr. Then 1 uL of LiveBLAzer B/G FRET substrate was added using a Flying Reagent Dispenser (FRD, Aurora Discovery, San Diego, CA), the plates were incubated at room temperature for 2 hours, and fluorescence intensity was measured by an Envision plate reader (PerkinElmer, Shelton, CT). For cell viability readout that measures cytotoxicity, 4 uL/well of CellTiter-Glo reagent was added into the assay plates using a FRD. After 30 min incubation at room temperature, the luminescence intensity in the plates was measured using a ViewLux (PerkinElmer) plate reader.
# Potency is read from the fitted curve at half-maximal effect.
row,SMILES,Potency
1,NC(=O)c1cccnc1,inactive
2,CC(=O)CC(c1ccccc1)c1c(O)c2ccccc2oc1=O (stereo not given),inactive
3,CN1[C@@H]2CC(OC(=O)[C@H](CO)c3ccccc3)C[C@H]1[C@@H]1O[C@@H]12 (stereo not given in full),inactive
4,CCCCOC(=O)c1ccc(O)cc1,inactive
5,C/C=C/C=C/C(=O)O,inactive
6,NS(=O)(=O)O,inactive
7,COc1ccc2c(c1)c(CC(=O)O)c(C)n2C(=O)c1ccc(Cl)cc1,inactive
8,CC(C)NCC(O)c1ccc(O)c(O)c1 (stereo not given),inactive
9,NC(CO)(CO)CO,inactive
10,C=CCc1ccc(O)c(OC)c1,inactive
11,CC(=O)Nc1c(I)c(NC(C)=O)c(I)c(C(=O)O)c1I,inactive
12,CCCCC(CC)C(=O)O (stereo not given),inactive
13,CN1CCC[C@H]1c1cccnc1,inactive
14,CS(=O)(=O)OCCCCOS(C)(=O)=O,inactive
15,Cc1cn([C@H]2C=C[C@@H](CO)O2)c(=O)[nH]c1=O,inactive
16,CC(=O)C(=O)O,inactive and 34.4 µM (active)
17,Cc1cccc(C)c1,inactive
18,CN(N=O)C(=O)N[C@@H]1[C@@H](O)[C@H](O)[C@@H](CO)O[C@@H]1O,inactive
19,Cc1ncc([N+](=O)[O-])n1C,inactive
20,CCCCCCCCCCCCCCCC[N+](C)(C)Cc1ccccc1,10 µM (active) and 12.4 µM (active) and 6.68 µM (active)

row,SMILES,Potency
1,Nc1c2c(nc3ccccc13)CCCC2,inactive
2,CC(C)C(=O)Nc1ccc([N+](=O)[O-])c(C(F)(F)F)c1,inactive
3,O=c1[nH]cc(F)c(=O)[nH]1,28.3 µM (active) and inactive
4,CC(C)c1c(C(=O)Nc2ccccc2)c(-c2ccccc2)c(-c2ccc(F)cc2)n1CC[C@@H](O)C[C@@H](O)CC(=O)O,1.48 µM (active) and 227 nM (active) and 2.11 µM (active)
5,CCCCCCCC(=O)OCC(COC(=O)CCCCCCC)OC(=O)CCCCCCC,inactive
6,CC12CCC(CC1)C(C)(C)O2,inactive
7,CC1(C)O[C@@H]2C[C@H]3[C@@H]4CCC5=CC(=O)C=C[C@]5(C)[C@@]4(F)[C@@H](O)C[C@]3(C)[C@]2(C(=O)CO)O1,inactive
8,Cc1c(C(=O)O)c(O)cc2c1C(=O)c1c(O)c([C@@H]3O[C@H](CO)[C@@H](O)[C@H](O)[C@H]3O)c(O)c(O)c1C2=O,inactive
9,COc1cccc(O)c1O,inactive
10,Oc1ccccc1,inactive
11,COc1ccc2cc(S(=O)(=O)N[C@H](CC(=O)N[C@H](Cc3ccc(CN4[C@H](C)CCC[C@@H]4C)cc3)C(=O)N(C)C(C)C)c3ccc4c(c3)OCO4)ccc2c1,29 µM (active)
12,CNNCc1ccc(C(=O)NC(C)C)cc1,inactive
13,NS(=O)(=O)c1cc2c(cc1Cl)NCNS2(=O)=O,inactive
14,Cn1c(=O)c2c(ncn2C)n(C)c1=O,inactive
15,CN(C)C(=S)SC(=S)N(C)C,2.22 µM (active) and 1.22 µM (active) and 266 nM (active)
16,CCCCCCCCCCCC[N+](C)(C)Cc1ccccc1,8.47 µM (active) and 8.36 µM (active) and 10.6 µM (active)
17,O=C1O[C@H]([C@@H](O)CO)C(O)=C1O,inactive
18,OC[C@H]1O[C@H](O[C@]2(CCl)O[C@H](CCl)[C@@H](O)[C@@H]2O)[C@H](O)[C@@H](O)[C@H]1Cl,inactive
19,Nc1c(N=Nc2ccc(-c3ccc(N=Nc4cc(S(=O)(=O)O)c5ccccc5c4N)cc3)cc2)cc(S(=O)(=O)O)c2ccccc12,inactive
20,CCOc1ccc(NC(C)=O)cc1,inactive
